For assay [1], the target named is Bile acid receptor (Homo sapiens) (UniProt Q96RI1). The assay is described as follows: OT_FXR_FXRSRC1_0480: Odyssey Thera (OT) 8-hour HEK293T Protein-Complementation Assay for Farnesoid X receptor/SRC-1 Co-activator (AID 2283383). A digest of the protocol:
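Co-activator recruitment to FXR was measured in living HEK293T cells, where interaction of the two fused partners restored an active fluorescent reporter. Signal gain after 8 h treatment was referenced to DMSO.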

Assay [2] has as its target Retinoic acid receptor RXR-alpha (Homo sapiens) (UniProt P19793). The assay is described as follows: OT_NURR1_NURR1RXRa_0480: Odyssey Thera (OT) 8-hour HEK293T Protein Complementation Assay for Nurr1/retinoid X receptor (RXR) (AID 2283385). Put shortly: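 Compounds are applied to HEK293T cells carrying Nurr1 and RXRα linked to reporter fragments. After 8 h, fluorescence intensity reports heterodimer formation, with DMSO as baseline.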

For assay [3] the target is unchanged. As to the kind of experiment: OT_NURR1_NURR1RXRa_1440: Odyssey Thera (OT) 24-hour HEK293T Protein Complementation Assay for Nurr1/retinoid X receptor (RXR) (AID 2283386). A digest of the protocol: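 Measured as fluorescence from a reconstituted split reporter, this 24 h HEK293T complementation assay scores compound-induced gain of Nurr1/RXRα association relative to DMSO.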

Assay [4] has as its target Peroxisome proliferator-activated receptor gamma (Homo sapiens) (UniProt P37231). As to the kind of experiment: OT_PPARg_PPARgSRC1_0480: Odyssey Thera (OT) 8-hour Protein-Complementation Assay for Peroxisome Proliferator-activated Receptor Gamma / SRC-1 Co-activator (AID 2283387).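 Further: nuclear to cytoplasmic split Venus YFP fluorescence ratio reporting PPARg SRC-1 interaction.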 A digest of the protocol:
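HEK293T transiently transfected with PPARg and SRC-1 fused to Venus YFP fragments, compounds 8 h at 37C. Fixed, Draq5-stained cells imaged; nuclear/cytoplasmic 488 nm fluorescence ratio over at least 350 cells per image; gain fitted versus DMSO.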

For assay [5] the target is unchanged. The assay is described as follows: OT_PPARg_PPARgSRC1_1440: Odyssey Thera (OT) 24-hour Protein-Complementation Assay for Peroxisome Proliferator-activated Receptor Gamma/ SRC-1 Co-activator (AID 2283388). A digest of the protocol: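 Readout: nuclear-to-cytoplasmic 488 nm fluorescence ratio, ≥350 cells per image, 8 images per well, after 24 h compound exposure of HEK293T expressing PPARg/SRC-1 split-YFP fusions. Activity fitted in positive direction against DMSO.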

Assay [6] concerns the target Bile acid receptor (Homo sapiens) (UniProt Q96RI1). As to the kind of experiment: OT_FXR_FXRSRC1_1440: Odyssey Thera (OT) 24-hour HEK293T Protein-Complementation Assay for Farnesoid X receptor/SRC-1 Co-activator (AID 2283384). A digest of the protocol:
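Cell-based binding reporter: interaction of FXR with SRC-1 brings reporter fragments together, giving a fluorescence signal read 24 h after dosing of HEK293T cells.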

Assay [7] in a line: CEETOX_H295R_11DCORT: CeeTox H295R High-throughput Steroidogenesis Assay for 11-Deoxycortisol (11DCORT) (AID 2283432; active means hit-call score of the fitted dose curve at least 0.9, where 1 is the maximum; inactive means score below 0.9;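 on AC50: human adrenal H295R cells prestimulated with 10 µM forskolin for 48 h; 11-deoxycortisol secreted into the medium measured by LC-MS/MS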). To be noted: actives raise or lower the signal. Put shortly:
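H295R cells prestimulated 48 h with 10 uM forskolin, then exposed 48 h to chemical in 0.1% DMSO. 11-Deoxycortisol in medium quantified by HPLC-MS/MS after MTBE extraction; bidirectional fit versus DMSO. MTT viability read in same wells.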

Assay [8] is described as follows: CEETOX_H295R_OHPREG: CeeTox H295R High-throughput Steroidogenesis Assay for OH-Pregnenolone (OHPREG) (AID 2283434; active means hit-call score of the fitted dose curve at least 0.9, where 1 is the maximum; inactive means score below 0.9). Particulars: actives raise or lower the signal. Put shortly:
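Hormone levels in spent medium were measured by tandem mass spectrometry following liquid-liquid extraction. Cells (H295R) had been forskolin-stimulated (10 uM, 48 h) before a 48 h chemical exposure at 0.1% DMSO, with activity fitted in both directions against DMSO.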

A short description of assay [9]: CEETOX_H295R_OHPROG: CeeTox H295R High-throughput Steroidogenesis Assay for OH-Progesterone (OHPROG) (AID 2283435; active means hit-call score of the fitted dose curve at least 0.9, where 1 is the maximum; inactive means score below 0.9;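 on AC50: human adrenal H295R cells primed 48 h with 10 µM forskolin; 17alpha-hydroxyprogesterone secreted into medium measured by HPLC-MS/MS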). Particulars: actives raise or lower the signal. Put shortly: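 Secreted 17alpha-hydroxyprogesterone is read by tandem MS from media of forskolin-primed H295R cells dosed with chemical for 48 h. Activity is fitted in both directions against DMSO baseline; cytotoxic concentrations are re-tested diluted.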

A short description of assay [10]: CEETOX_H295R_CORTIC: CeeTox H295R High-throughput Steroidogenesis Assay for Corticosterone (CORTIC) (AID 2283437; active means hit-call score of the fitted dose curve at least 0.9, where 1 is the maximum; inactive means score below 0.9;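 further: corticosterone secreted into medium quantified by mass spectrometry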;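 on AC50: human H295R adrenal cells prestimulated with forskolin before chemical exposure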). To be noted: actives raise or lower the signal. Put shortly: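 Corticosterone secreted into medium is measured by reverse-phase HPLC with tandem MS following liquid-liquid extraction. Cells are forskolin-stimulated (10 uM, 48 h) before 48 h test exposure; activity fitted in both directions against DMSO.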

A short description of assay [11]: CEETOX_H295R_CORTISOL: CeeTox H295R High-throughput Steroidogenesis Assay for Cortisol (AID 2283438; active means hit-call score of the fitted dose curve at least 0.9, where 1 is the maximum; inactive means score below 0.9;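 further: cortisol secreted into medium quantified by LC-MS/MS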). To be noted: actives raise or lower the signal. A digest of the protocol:
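Human adrenocortical H295R cells (passage ≤10) received test chemicals for 48 h after forskolin priming. Secreted cortisol was measured by LC-MS/MS.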

Assay [12] can be described thus: CEETOX_H295R_DOC: CeeTox H295R High-throughput Steroidogenesis Assay for DOC (AID 2283439; active means hit-call score of the fitted dose curve at least 0.9, where 1 is the maximum; inactive means score below 0.9). Particulars: actives raise or lower the signal. A digest of the protocol: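 Secreted DOC was quantified from H295R media by HPLC-MS/MS after 48 h chemical exposure following 48 h forskolin (10 uM) prestimulation. Values were fitted in both directions relative to DMSO, the negative control and baseline.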

Assay [13] is described as follows: CEETOX_H295R_ESTRADIOL: CeeTox H295R High-throughput Steroidogenesis Assay for Estradiol (AID 2283440; active means hit-call score of the fitted dose curve at least 0.9, where 1 is the maximum; inactive means score below 0.9;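 further: estradiol secreted into medium quantified by LC-MS/MS after dansyl derivatisation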). Particulars: actives raise or lower the signal. A digest of the protocol:
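H295R, 48 h forskolin (10 uM) prestim → 48 h compound, 0.1% DMSO final. Estradiol in medium: MTBE extraction, dansyl chloride derivatization, LC-MS/MS. Fit bidirectional vs DMSO baseline; MTT viability in same wells.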

Assay [14] in a line: CEETOX_H295R_ESTRONE: CeeTox H295R High-throughput Steroidogenesis Assay for Estrone (AID 2283441; active means hit-call score of the fitted dose curve at least 0.9, where 1 is the maximum; inactive means score below 0.9;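 further: estrone secreted into medium measured by LC-MS/MS after dansyl derivatization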;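 on AC50: human adrenal H295R cells prestimulated with forskolin for two days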). Particulars: actives raise or lower the signal. Put shortly:
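H295R cells; 48 h forskolin (10 uM) prestimulation; 48 h compound exposure, 0.1% DMSO final. Medium estrone: MTBE extraction, dansyl derivatization, HPLC-MS/MS. Bidirectional fit vs DMSO.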

Assay [15] can be described thus: CEETOX_H295R_PROG: CeeTox H295R High-throughput Steroidogenesis Assay for Progesterone (PROG) (AID 2283442; active means hit-call score of the fitted dose curve at least 0.9, where 1 is the maximum; inactive means score below 0.9;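 on AC50: human H295R adrenal cells primed with 10 µM forskolin before dosing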). To be noted: actives raise or lower the signal. Put shortly:
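Progesterone read-out: HPLC-MS/MS on MTBE extracts of conditioned medium after 48 h chemical exposure of forskolin-primed (10 uM, 48 h) H295R cells. Gain or loss of signal was fitted relative to DMSO baseline.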

Inconclusive results are not listed. Activity calls are given as the source filed them. How the source made its calls, unless noted: active means hit-call score of the fitted dose curve at least 0.9, where 1 is the maximum; inconclusive means response in the unintended direction; inactive means score below 0.9.

Sequence of Retinoic acid receptor RXR-alpha (Homo sapiens) (P19793 whole entry, looked up, the tested form may be a part): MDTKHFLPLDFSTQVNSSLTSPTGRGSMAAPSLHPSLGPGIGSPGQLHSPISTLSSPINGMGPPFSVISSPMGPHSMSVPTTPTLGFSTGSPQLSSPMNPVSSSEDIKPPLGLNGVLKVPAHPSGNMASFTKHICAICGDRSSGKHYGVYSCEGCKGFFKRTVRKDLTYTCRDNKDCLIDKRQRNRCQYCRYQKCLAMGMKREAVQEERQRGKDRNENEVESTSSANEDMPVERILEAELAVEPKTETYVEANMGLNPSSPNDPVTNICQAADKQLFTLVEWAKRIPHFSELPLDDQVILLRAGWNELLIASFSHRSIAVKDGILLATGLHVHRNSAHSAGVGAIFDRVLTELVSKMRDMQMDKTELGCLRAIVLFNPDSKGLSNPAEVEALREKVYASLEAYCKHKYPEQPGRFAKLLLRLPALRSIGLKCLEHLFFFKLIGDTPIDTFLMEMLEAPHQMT
Sequence of Peroxisome proliferator-activated receptor gamma (Homo sapiens) (P37231 whole entry, looked up, the tested form may be a part): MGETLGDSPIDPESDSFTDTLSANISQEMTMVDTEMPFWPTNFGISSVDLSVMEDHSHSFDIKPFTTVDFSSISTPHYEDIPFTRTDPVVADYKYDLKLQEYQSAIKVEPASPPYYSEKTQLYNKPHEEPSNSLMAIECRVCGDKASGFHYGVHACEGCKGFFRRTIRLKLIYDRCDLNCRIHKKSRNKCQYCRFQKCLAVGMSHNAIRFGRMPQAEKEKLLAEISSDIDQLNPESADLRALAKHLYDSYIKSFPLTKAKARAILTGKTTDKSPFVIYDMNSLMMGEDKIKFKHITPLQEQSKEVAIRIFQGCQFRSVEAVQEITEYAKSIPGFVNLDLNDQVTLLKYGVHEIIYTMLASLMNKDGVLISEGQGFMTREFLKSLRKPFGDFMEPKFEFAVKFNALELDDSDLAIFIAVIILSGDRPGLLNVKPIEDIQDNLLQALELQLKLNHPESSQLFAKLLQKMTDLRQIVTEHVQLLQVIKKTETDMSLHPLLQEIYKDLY
Sequence of Bile acid receptor (Homo sapiens) (Q96RI1 whole entry, looked up, the tested form may be a part): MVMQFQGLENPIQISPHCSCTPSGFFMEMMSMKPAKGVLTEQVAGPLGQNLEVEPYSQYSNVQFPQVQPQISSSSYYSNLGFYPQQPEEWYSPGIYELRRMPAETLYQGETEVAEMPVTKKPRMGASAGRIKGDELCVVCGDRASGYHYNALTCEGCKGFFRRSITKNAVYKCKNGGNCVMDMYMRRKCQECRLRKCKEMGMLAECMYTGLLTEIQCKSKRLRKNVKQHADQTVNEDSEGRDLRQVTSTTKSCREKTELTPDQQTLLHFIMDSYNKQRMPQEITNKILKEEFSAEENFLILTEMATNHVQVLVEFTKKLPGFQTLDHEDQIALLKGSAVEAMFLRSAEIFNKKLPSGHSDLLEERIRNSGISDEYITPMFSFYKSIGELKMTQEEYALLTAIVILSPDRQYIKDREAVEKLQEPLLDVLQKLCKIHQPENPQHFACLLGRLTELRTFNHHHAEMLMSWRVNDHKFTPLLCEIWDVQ

Turning to `CCCCCC1CCC(=O)O1` (centres undefined), the call in assay [1], in [2], in [3], in [4] and in [5] was inactive.

In the case of `CCC(C)(C)C1CCC(=O)CC1`, the compound was called inactive in assay [2], in assay [3], in [4] and in assay [5].

On to `OC[C@H]1O[C@@H](O[C@H]2[C@H](O)[C@@H](O)[C@H](O)O[C@@H]2CO)[C@H](O)[C@@H](O)[C@H]1O`, for which the outcome in [1], in assay [6], in assay [4] and in [5] was inactive.

With `CC12CCC(C1)C(C)(C)C2O` (centres undefined), the compound was called inactive in assay [6], in [2], in assay [3], in assay [4] and in [5].

As to `CCCCCC(=O)O[C@]1(C(C)=O)CC[C@H]2[C@@H]3CCC4=CC(=O)CC[C@]4(C)[C@H]3CC[C@@]21C`, the half-maximal activity concentration (AC50) in assay [1] was 5.16 µM (active); in assay [6] it was 11.6 µM (active); in [2], 11.9 µM (active); in assay [3], 26.3 µM (active); in assay [7], 13.3 µM (active); in assay [8] it was 11.4 µM (active). The half-maximal activity concentration (AC50) in [11] was 6.66 µM (active); in assay [13] it was 13.4 µM (active); in [14], 13.2 µM (active); in assay [15] it was 4.56 µM (active). Further, the compound was classed as inactive in [4], in assay [5], in [9], in [10] and in assay [12].

Turning to `CCCc1ccc(O)cc1`, the call in [1], in [6], in assay [2], in assay [3], in assay [4] and in [5] was inactive. Moreover, the compound was classed as inactive in assay [7], in [8], in [9], in [11], in [12] and in assay [13]. Further, the compound was called inactive in [14] and in assay [15]. Further, in assay [10], the concentration at half-maximal activity (AC50) is 36.4 µM (active).

As for `CC1=CCC(C(C)(C)O)CC1` (centres undefined), the result in assay [1], in [6], in assay [2], in assay [3], in [4] and in assay [5] was inactive.

In the case of `CC1=CCC(C(C)C)=CC1`, the compound was classed as inactive in assay [2] and in assay [3].

Take `CCO[Si](CC)(OCC)OCC`: the result in assay [2] and in assay [3] was inactive.

Take `CCc1cccc(O)c1`: the result in [1], in [6], in [3], in [4] and in assay [5] was inactive.

Take `CC1COC(=O)O1` (centres undefined): the compound was classed as inactive in assay [1], in [6], in assay [2], in assay [3], in assay [4] and in assay [5].

With `CCCCCCCCOC(=O)c1ccc(O)cc1`, the AC50 in [2] is 74.7 µM (active); in assay [3], 92.8 µM (active).

Consider `CCOCC(C)O` (centres undefined), for which the result in assay [6], in assay [2], in [3], in [4] and in assay [5] was inactive.

`CCC(C)(CCCC(C)C)OC(C)=O` (centres undefined): the call in assay [1], in assay [6], in assay [2], in assay [4] and in assay [5] was inactive.

As to `c1ccc(Cc2ccccc2)cc1`, the outcome in assay [6], in assay [2] and in assay [5] was inactive.

`CC(C)(CO)CO`: the result in assay [2] and in [3] was inactive.

As to `COc1ccc2[nH]cc(CCNC(C)=O)c2c1`, the result in assay [1], in [6], in [3], in assay [4], in assay [5] and in assay [8] was inactive. Further, the compound was called inactive in assay [11], in assay [12], in assay [13] and in [14]. Further, the concentration at half-maximal activity (AC50) in assay [7] was 44.5 µM (active); in assay [9] it was 3.07 µM (active); in assay [10] it was 10.5 µM (active); in assay [15], 20 µM (active).

Turning to `O=C1OC2(c3ccc(O)cc3Oc3cc(O)ccc32)c2ccccc21`, the results for the concentration at half-maximal activity (AC50) in assay [1] and in assay [6] were 13.1 µM (active) and 11.4 µM (active), respectively. For the same compound, the compound was called inactive in [4] and in assay [5].

(Values after PubChem BioAssay (EPA / NIEHS).)
